Test results from PubChem BioAssay (NCATS).
Inconclusive results are not listed. A call without a number means that no potency is given here. Activity calls are given as the source filed them. The call rests on the fitted dose curve.

assay: Cytotoxicity counterscreen for inhibitors of SARS-CoV-2 cell entry (AID 1645845); conditions: cell viability (SARS-CoV-2 entry assay cells); series mostly up to 57.1 µM; further: nearly all actives have a fitted effect of over 50% in size
Outline: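 HEK293-ACE2 cells (Expi293F stably expressing human ACE2) seeded overnight, then compound for 1 h plus 48 h at 37C. Viability as ATP content by luminescence; normalized to wells with cells and media-only wells.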

SMILES	Potency	outcome
COc1ccc2nc(S(=O)Cc3ncc(C)c(OC)c3C)[nH]c2c1 (centres undefined)	inactive	–
COc1cc2c(cc1OC)C(=O)C(CC1CCN(Cc3ccccc3)CC1)C2 (centres undefined)	inactive	–
Cc1cccc(Nc2ccncc2S(=O)(=O)NC(=O)NC(C)C)c1	inactive	–
CC1(C)NC(=O)N(c2ccc([N+](=O)[O-])c(C(F)(F)F)c2)C1=O	inactive	–
Nc1nc(N)c2nc(-c3ccccc3)c(N)nc2n1	inactive	–
CCn1cc(C(=O)O)c(=O)c2ccc(C)nc21	inactive	–
CC(=O)Nc1nnc(S(N)(=O)=O)s1	inactive	–
Cc1cn[nH]c1	inactive	–
CC(C)(C)NC(=O)[C@H]1CC[C@H]2[C@@H]3CC[C@H]4NC(=O)C=C[C@]4(C)[C@H]3CC[C@]12C	inactive	–
NCCCC(O)(P(=O)(O)O)P(=O)(O)O	inactive	–
NNCCc1ccccc1	inactive	–
Nc1nc2c(ncn2COC(CO)CO)c(=O)[nH]1	inactive	–
CN(C)CCC=C1c2ccccc2C=Cc2ccccc21	inactive	–
Clc1ccc2c(c1)C(N1CCNCC1)=Nc1ccccc1O2	inactive	–
Cc1[nH]c(=O)c(C#N)cc1-c1ccncc1	inactive	–
Cc1ccnc2c1NC(=O)c1cccnc1N2C1CC1	inactive	–
COc1cc2nc(N3CCN(C(=O)C4CCCO4)CC3)nc(N)c2cc1OC (centres undefined)	inactive	–
NC(=O)C(c1ccccc1)(c1ccccc1)[C@@H]1CCN(CCc2ccc3c(c2)CCO3)C1	inactive	–
COc1ccc(Cl)cc1C(=O)NCCc1ccc(S(=O)(=O)NC(=O)NC2CCCCC2)cc1	inactive	–
O=C(O)COCCN1CCN(C(c2ccccc2)c2ccc(Cl)cc2)CC1 (centres undefined)	inactive	–

SMILES	Potency	outcome
CCCCc1nc(Cl)c(CO)n1Cc1ccc(-c2ccccc2-c2nn[nH]n2)cc1	inactive	–
CC1(C)O[C@@H]2[C@@H](CO[C@@]3(COS(N)(=O)=O)OC(C)(C)O[C@@H]23)O1	inactive	–
O=C(C1CCCCC1)N1CC(=O)N2CCc3ccccc3C2C1 (centres undefined)	inactive	–
O=C(OC1C[C@H]2CC[C@@H](C1)[N+]21CCCC1)C(O)(c1ccccc1)c1ccccc1 (some centres undefined)	inactive	–
COc1cc(Cc2cnc(N)nc2N)cc(OC)c1OC	inactive	–
CCN(CC)CCNC(=O)c1cc(Cl)c(N)cc1OC	inactive	–
Cc1cc(C)cc(OCC2CNC(=O)O2)c1 (centres undefined)	inactive	–
CC(C)(C(=O)O)c1ccc(C(O)CCCN2CCC(C(O)(c3ccccc3)c3ccccc3)CC2)cc1 (centres undefined)	inactive	–
CC1(C)S[C@@H]2[C@H](NC(=O)C(C(=O)O)c3ccccc3)C(=O)N2[C@H]1C(=O)O (some centres undefined)	inactive	–
CN/C(=C\[N+](=O)[O-])NCCSCc1ccc(CN(C)C)o1	inactive	–
N[C@@H](C(=O)N[C@@H]1C(=O)N2C(C(=O)O)=C(Cl)CS[C@H]12)c1ccccc1	–	inactive [at 11.3 µM]
CCC1C(=O)OCC1Cc1cncn1C (centres undefined)	inactive	–
C[C@@H]1C[C@H]2[C@@H]3CCC4=CC(=O)C=C[C@]4(C)[C@@]3(F)[C@@H](O)C[C@]2(C)[C@@]1(O)C(=O)CO	inactive	–
CC(C)Nc1cccnc1N1CCN(C(=O)c2cc3cc(NS(C)(=O)=O)ccc3[nH]2)CC1	inactive	–
Cc1ccc(S(=O)(=O)NC(=O)NN2CCCCCC2)cc1	inactive	–
Clc1ccc(C(c2ccccc2Cl)C(Cl)Cl)cc1 (centres undefined)	inactive	–
CN(C)CCOC(C)(c1ccccc1)c1ccccn1 (centres undefined)	inactive	–
N=c1nc(N2CCCCC2)cc(N)n1O	inactive	–
N[C@@H](Cc1cc(I)c(Oc2cc(I)c(O)c(I)c2)c(I)c1)C(=O)O	inactive	–
